Test [1] is described as follows: inhibitors of TNFa-induced NFkB p65 translocation, primary screen, imaging, HUVEC, MLSMR starter and 10KST1 sets (AID 438;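 active = inhibition above 20% together with a positive visual image hit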;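 note: compound added about 3h40 before a 20 min TNFalpha stimulation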;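 for inhibition: signal is the nuclear over cytoplasmic p65 intensity ratio per well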). The settings on record: HUVEC TNFa-induced p65 nuclear translocation; cell count: measured here: nuclei count (cytotoxicity indicator), at 2.08 µM; inhibition: at 2 µM, stronger effect = higher value, 0% TNFa-plus-vehicle, 100% no-TNFa wells.
Test [2] can be described thus: inhibitors of mutant huntingtin aggregation, primary screen, imaging, exon1htt(103Q)mCFP cells, high-content imaging (AID 483;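 active = visual image review flags a hit and inhibition of aggregation exceeds 20%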;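 note: compound exposure lasted 3 days before fixation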;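 for nuclei count: percent of the per-plate median nuclei count of sample wells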). The settings on record: exon1htt(103Q)mCFP cell line, aggregate imaging, at 2 µM; inhibition of aggregation: stronger effect = higher value; nuclei count: measured here: cell count, toxicity.
A short description of test [3]: inhibitors of E-selectin induction by TNFa, primary screen, imaging, HUVEC, immunofluorescence, MLSMR starter and 10KST1 sets (AID 487;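 active = visually confirmed hit in the image check and inhibition above 20%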;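 for inhibition: signal is fraction of cell area covered by stained E-selectin grains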;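 for nuclei count: 100% = median nuclei count of all wells on the same plate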). The following applies: HUVEC TNFalpha-induced E-selectin immunofluorescence imaging, at 2 µM; inhibition: stronger effect = higher value; nuclei count: measured here: cell number, toxicity.
Test [4] concerns the target Voltage-gated potassium channel subunit beta-2 (Rattus norvegicus) (UniProt P62483). Kind of test: KvBeta enzyme negative modulators, primary screen, biochemical, NADPH fluorescence (AID 622;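 active = fluorescence slope higher than the sample average by over 3 SD, cut at about -0.22 in these data, passing the limit was not always enough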;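 note: slope of raw intensity against log time taken from 70 to 1610 s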). The settings on record: recombinant KvBeta, 4-cyanobenzaldehyde reduction, at 10 µM, stronger effect = higher value.
The target is the same in test [5]. Kind of test: KvBeta positive modulators, primary screen, biochemical, NADPH fluorescence (AID 623;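 active = NADPH fluorescence slope more negative than the mean of all samples by about 3 SD, 99.7% confidence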;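 note: fluorescence intensity change per second fitted from 20 to 320 s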). The following applies: Recombinant KvBeta, NADPH fluorescence decrease slope, 10 min; at 10 µM; stronger effect = lower value.
In test [6] the target is Alpha-2C adrenergic receptor (Homo sapiens) (UniProt P18825). Kind of test: modulators of alpha2C/GIRK thallium flux, primary screen, cell-based, HEK293 alpha2C/GIRK1/2 (AID 624).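 Note: slope of fluorescence ratio to pre-addition baseline per second over 15 to 24 s.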 The following applies: thallium flux BTC fluorescence, at 10 µM, actives lie on both sides.
Chain of Alpha-2C adrenergic receptor (Homo sapiens) (P18825 whole entry, looked up): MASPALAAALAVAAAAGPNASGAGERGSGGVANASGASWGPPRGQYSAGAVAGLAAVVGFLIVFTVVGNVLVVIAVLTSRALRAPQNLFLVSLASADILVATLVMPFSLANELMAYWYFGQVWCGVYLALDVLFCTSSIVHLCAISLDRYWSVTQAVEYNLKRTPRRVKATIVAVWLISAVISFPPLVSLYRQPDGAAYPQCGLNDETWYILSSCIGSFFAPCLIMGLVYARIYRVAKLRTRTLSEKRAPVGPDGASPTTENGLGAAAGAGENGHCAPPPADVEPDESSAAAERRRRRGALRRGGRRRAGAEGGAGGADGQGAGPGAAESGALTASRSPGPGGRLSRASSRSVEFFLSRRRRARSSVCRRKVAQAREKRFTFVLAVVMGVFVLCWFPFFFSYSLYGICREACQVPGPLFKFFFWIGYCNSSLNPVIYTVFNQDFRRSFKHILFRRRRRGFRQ
Test [7] can be described thus: inhibitors of Sendai virus-induced IRF3 signaling, primary screen, TLR/RLR signaling modifier project, cell-based, Sendai virus stimulus, luciferase, 10K MLSCN set (AID 602276;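 active = inhibition at or above 50% at 10 µM; inactive = inhibition below 50%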;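 note: firefly luciferase from ISG56 promoter only with Renilla not read in this screen; 0% = Sendai virus plus DMSO and 100% = medium plus DMSO without virus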). The settings on record: HEK293 RL24 IRF3 luciferase reporter, at 10 µM, stronger effect = higher value.
The nature of test [8]: inhibitors of poly I:C-induced TLR3 signaling, primary screen, cell-based, poly I:C stimulus, luciferase, 10K MLSCN set (AID 602277;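 active = inhibition of the reporter signal at or above 50%; inactive = inhibition below 50%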). The settings on record: HEK293-TLR3 RL24 IRF3 luciferase reporter, at 10 µM, stronger effect = higher value.

The source made the active and inactive calls.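 Rule for the calls, unless noted: active = fluorescence slope after compound addition differing from the mean of all screened samples at 99.7% confidence, in either direction; inactive = the rest.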

Chain of Voltage-gated potassium channel subunit beta-2 (Rattus norvegicus) (P62483 whole entry, looked up): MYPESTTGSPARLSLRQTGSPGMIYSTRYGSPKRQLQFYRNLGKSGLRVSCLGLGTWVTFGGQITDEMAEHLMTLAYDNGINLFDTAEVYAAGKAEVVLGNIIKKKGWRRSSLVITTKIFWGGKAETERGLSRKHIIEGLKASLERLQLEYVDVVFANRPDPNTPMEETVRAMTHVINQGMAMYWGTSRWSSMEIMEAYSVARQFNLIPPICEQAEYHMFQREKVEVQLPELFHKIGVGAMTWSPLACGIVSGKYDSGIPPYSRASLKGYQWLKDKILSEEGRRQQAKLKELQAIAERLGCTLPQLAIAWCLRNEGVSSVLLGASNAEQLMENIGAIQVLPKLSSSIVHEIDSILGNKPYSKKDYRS

Take `O=C(O)CCC(=O)c1c[nH]c2ccccc12`: the cell count in test [1] was found to be 458. Moreover, the inhibition is 0.5% (inactive) in test [1], -43.2% (inactive) in test [3], -16.3% (inactive) in test [7] and 8.52% (inactive) in test [8]. Also, the inhibition of aggregation in test [2] was 20% (inactive). In addition, the nuclei count in test [2] turned out to be 103%; in test [3], 105%. In addition, the fluorescence slope in test [4] was -0.457 (inactive). The NADPH fluorescence slope in test [5] is 9.9e-05 (inactive). In addition, the slope in test [6] was 0.00973 (inactive).
For `COc1ccc(OCC(=O)N2CCN(C(=O)Cc3ccccc3)CC2)cc1`, in test [1], the cell count was 616. The inhibition is -22.3% (inactive) in test [1], -14.3% (inactive) in test [3], -10.1% (inactive) in test [7] and -7.66% (inactive) in test [8]. The inhibition of aggregation in test [2] was -1.4% (inactive). In addition, the nuclei count was determined as 106% in test [2] and 101% in test [3]. Moreover, in test [4], the fluorescence slope was -0.517 (inactive). For the same compound, the NADPH fluorescence slope in test [5] was -4.7e-05 (inactive). Besides, the slope in test [6] is 0.00449 (inactive).
For the compound `CCN(C1CCCCC1)S(=O)(=O)c1ccc(S(=O)(=O)N2CCN(CCC#N)CC2)cc1`, the cell count in test [1] is 870. Also, the inhibition in test [1] was 3.3% (inactive); in test [3], -28.6% (inactive); in test [7], -5.6% (inactive); in test [8], 52% (active). Moreover, in test [2], the inhibition of aggregation was 8% (inactive). In addition, the nuclei count in test [2] came out at 102%; in test [3] it was 108%. In addition, in test [4], the fluorescence slope is -0.584 (inactive). In addition, in test [5], the NADPH fluorescence slope is -1.5e-05 (inactive). Besides, in test [6], the slope is 0.00677 (inactive).
Turning to `COc1ccc(S(=O)(=O)CCC(=O)O)cc1`, in test [1], the cell count came out at 756. Further, the inhibition in test [1] is -2.2% (inactive); in test [3], -47.5% (inactive); in test [7] it was 17% (inactive); in test [8], 21.8% (inactive). In test [2], the inhibition of aggregation is 25.4% (inactive). The nuclei count in test [2] worked out at 126%; in test [3] it was 107%. In test [4], the fluorescence slope is -0.603 (inactive). The NADPH fluorescence slope in test [5] is 1.2e-05 (inactive). In addition, the slope in test [6] is 0.00748 (inactive).
On to `O=C(CSCc1ccccn1)Nc1ccccc1`, for which the cell count in test [1] amounted to 312. Moreover, the inhibition in test [1] is -8% (inactive); in test [3], 4.8% (inactive); in test [7] it was -30.9% (inactive); in test [8], -49% (inactive). For the same compound, in test [2], the inhibition of aggregation is 21.9% (inactive). For the same compound, the nuclei count turned out to be 95.1% in test [2] and 98.8% in test [3]. Also, the fluorescence slope in test [4] is -0.437 (inactive). Moreover, in test [5], the NADPH fluorescence slope was -4.9e-05 (inactive). The slope in test [6] is 0.00582 (inactive).
Consider `COc1cccc(-c2nnn(CC(=O)O)n2)c1`, for which, in test [1], the cell count came to 472. For the same compound, the inhibition was -5.1% (inactive) in test [1], -118% (inactive) in test [3], 6.2% (inactive) in test [7] and 43.8% (inactive) in test [8]. For the same compound, the inhibition of aggregation in test [2] is -19.3% (inactive). For the same compound, the nuclei count in test [2] came to 90.3%; in test [3], 233%. Moreover, the fluorescence slope in test [4] is -0.468 (inactive). The NADPH fluorescence slope in test [5] was 2.6e-06 (inactive). The slope in test [6] is 0.00693 (inactive).
Consider `Cc1cc(C(=O)OCCO)c(C#N)c(N)n1`, for which the cell count in test [1] stood at 299. In addition, the inhibition was 8.5% (inactive) in test [1], -31.1% (inactive) in test [3], 16.3% (inactive) in test [7] and 18.4% (inactive) in test [8]. Besides, the inhibition of aggregation in test [2] is 9.5% (inactive). For the same compound, the nuclei count amounted to 106% in test [2] and 128% in test [3]. In addition, the fluorescence slope in test [4] is -0.132 (active). Moreover, in test [5], the NADPH fluorescence slope is 1.2e-05 (inactive). Moreover, in test [6], the slope was 0.00497 (inactive).
On to `CC(=O)OC1c2ccccc2C(=O)N1c1ccccc1C` (centres undefined), for which the cell count in test [1] amounted to 590. The inhibition was 9% (inactive) in test [1], -51.8% (inactive) in test [3], 10.3% (inactive) in test [7] and 22.9% (inactive) in test [8]. Further, the inhibition of aggregation in test [2] was -20.1% (inactive). Moreover, the nuclei count in test [2] was 85.9%; in test [3], 115%. For the same compound, the fluorescence slope in test [4] was -0.586 (inactive). Moreover, the NADPH fluorescence slope in test [5] is -1.7e-05 (inactive). Moreover, the slope in test [6] was 0.00543 (inactive).
Turning to `Cc1nn(C)c(C)c1CNC(=O)c1cc2n(n1)C(C(F)(F)F)CC(c1cccs1)N2` (centres undefined), the cell count in test [1] worked out at 565. Also, the inhibition was 1.9% (inactive) in test [1], -65% (inactive) in test [3], -2.09% (inactive) in test [7] and -24.4% (inactive) in test [8]. Also, the inhibition of aggregation in test [2] was -16.5% (inactive). In addition, the nuclei count in test [2] stood at 95.1%; in test [3], 115%. The fluorescence slope in test [4] was -0.583 (inactive). Further, the NADPH fluorescence slope in test [5] is -6.9e-05 (inactive). The slope in test [6] was 0.00578 (inactive).
`O=C(NCC1CCCO1)C1c2ccccc2C(=O)N1C1CCCCCC1` (centres undefined): the cell count in test [1] was 445. Moreover, the inhibition was -9.2% (inactive) in test [1], -38.3% (inactive) in test [3], 11.3% (inactive) in test [7] and 15.1% (inactive) in test [8]. Besides, in test [2], the inhibition of aggregation was -4.3% (inactive). Moreover, the nuclei count in test [2] worked out at 101%; in test [3], 109%. Further, the fluorescence slope in test [4] was -0.621 (inactive). In addition, the NADPH fluorescence slope in test [5] was 2.7e-06 (inactive). Further, in test [6], the slope is 0.00613 (inactive).
As to `Cc1ncc(CSc2nc3ccccc3[nH]2)c(N)n1`, the cell count in test [1] turned out to be 920. The inhibition in test [1] was 11.9% (inactive); in test [3] it was -37.5% (inactive); in test [7], 4.12% (inactive); in test [8], -10.7% (inactive). The inhibition of aggregation in test [2] was -17.1% (inactive). Besides, the nuclei count in test [2] is 115%; in test [3] it was 109%. For the same compound, the fluorescence slope in test [4] is -0.606 (inactive). The NADPH fluorescence slope in test [5] was -9.7e-06 (inactive). For the same compound, in test [6], the slope was 0.00699 (inactive).
For `CCN1CCN(c2ncc(C(=O)N3CCN(c4ccccc4OC)CC3)c3ccccc23)CC1`, the cell count in test [1] turned out to be 315. In addition, the inhibition in test [1] was -2.5% (inactive); in test [3] it was 13.2% (inactive); in test [7], 0.246% (inactive); in test [8], 31.7% (inactive). Further, the inhibition of aggregation in test [2] was 0.9% (inactive). The results for the nuclei count in test [2] and in test [3] were 97.8% and 96.4%, respectively. In addition, the fluorescence slope in test [4] was -0.466 (inactive). The NADPH fluorescence slope in test [5] is -4.4e-05 (inactive). Moreover, the slope in test [6] is 0.00623 (inactive).
As for `CCN1CCCC1CNC(=O)CS(=O)(=O)Cc1nc(-c2ccccc2C)oc1C` (centres undefined), the cell count in test [1] worked out at 834. Besides, the inhibition is -0.6% (inactive) in test [1], -87.9% (inactive) in test [3], 5.3% (inactive) in test [7] and 46.5% (inactive) in test [8]. Moreover, the inhibition of aggregation in test [2] is 3.2% (inactive). The nuclei count was found to be 104% in test [2] and 126% in test [3]. Moreover, the fluorescence slope in test [4] was -0.511 (inactive). Moreover, the NADPH fluorescence slope in test [5] was -3e-05 (inactive). The slope in test [6] was 0.00452 (inactive).
On to `O=C(COC(=O)CCC(=O)c1cccs1)NCc1ccco1`, for which the cell count in test [1] stood at 469. For the same compound, the inhibition in test [1] was -20.9% (inactive); in test [3], -16.1% (inactive); in test [7] it was 18% (inactive); in test [8], 25.1% (inactive). Further, the inhibition of aggregation in test [2] is 1.1% (inactive). The nuclei count came out at 101% in test [2] and 86.1% in test [3]. In addition, in test [4], the fluorescence slope was -0.332 (inactive). Besides, in test [5], the NADPH fluorescence slope was -5.5e-05 (inactive). The slope in test [6] is 0.00705 (inactive).

Values taken from PubChem BioAssay.
